Our source for the outcome and Potency values is PubChem BioAssay (Tox21).

Values joined by “and” are separate entries in the source; they are usually repeats but may differ in a detail not shown here. Equal values may be shown once. Inconclusive results are not listed. More than one record can exist for a structure, and the calls need not agree. Active and inactive are the calls of the source. Unless noted, calls come from the whole dose curve; as a rule, active = well fitted curve in the direction sought with a large enough effect in the repeat runs; inconclusive = weak or mixed curves; inactive = flat fitted curve, though single readings scatter.

Assay [1] can be described thus: qHTS assay to test for compound auto fluorescence at 535 nm (green) in HEK293 cells (AID 720680).
Assay [2] is described as follows: qHTS assay to test for compound auto fluorescence at 460 nm (blue) in HEK293 cell free culture (AID 720681). In outline: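 Blue fluorescence (Ex 405/Em 460 nm, triamterene-equivalent) was read immediately after pin transfer of compound or DMSO into medium (DMEM, 10% FBS) without cells.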
A short description of assay [3]: qHTS assay to test for compound auto fluorescence at 535 nm (green) in HEK293 cell free culture (AID 720682). The method, boiled down:
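Using fluorescein as calibrant, autofluorescence was quantified at 485/535 nm in cell-free DMEM containing 10% FBS after pintool addition of compound or vehicle.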

A short description of assay [4]: qHTS assay to test for compound auto fluorescence at 590 nm (red) in HEK293 cell free culture (AID 720683). The method, boiled down:
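Red-channel autofluorescence of compounds in culture medium (DMEM, 10% FBS), no cells, measured at 540/590 nm. Rose Bengal sodium is the reference fluorophore for equivalence.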

Assay [5] in a line: qHTS assay to test for compound auto fluorescence at 590 nm (red) in HepG2 cell free culture (AID 720684). The method, boiled down: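 Plate contents were MEM with 10% FBS plus test compound or DMSO, no cells. Fluorescence was recorded with 540 nm excitation and 590 nm emission.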
A short description of assay [6]: qHTS assay to test for compound auto fluorescence at 460 nm (blue) in HepG2 cell free culture (AID 720685). The method, boiled down: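 Compound (23 nL) or DMSO pinned into cell-free MEM with 10% FBS; blue fluorescence read at 405/460 nm excitation/emission, expressed as auto-fluorescence equivalency to triamterene.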
Assay [7] is described as follows: qHTS assay to test for compound auto fluorescence at 535 nm (green) in HepG2 cell free culture (AID 720686).
The nature of assay [8]: qHTS assay to test for compound auto fluorescence at 460 nm (blue) in HepG2 cells (AID 720687). In outline: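 Blue-channel autofluorescence (Ex/Em 405/460 nm, triamterene-equivalent) was measured after 1 hr compound exposure at 37 C, 5% CO2. Cells were HepG2, plated overnight at 37 C in MEM plus 10% FBS.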
In assay [9] the target is Glucocorticoid receptor (Homo sapiens) (UniProt P04150). Kind of assay: qHTS assay to identify small molecule agonists of the glucocorticoid receptor (GR) signaling pathway (AID 720691; active = well fitted activation curve with a large enough effect in the signal ratio in the repeat runs, not every such curve was filed as active; the % refers to the signal ratio). The method, boiled down:
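GR-bla HeLa cells carrying a GRE-driven beta-lactamase reporter, exposed to compounds for 18 h at 37 C. Reporter activation read as fluorescence after 2 h with LiveBLAzer B/G FRET substrate at room temperature.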

For assay [10] the target is unchanged. Description: qHTS assay to identify small molecule antagonists of the glucocorticoid receptor (GR) signaling pathway (AID 720692; active = well fitted inhibition curve with a large enough effect in the signal ratio in the repeat runs, not every such curve was filed as active; the % refers to the signal ratio; note: potency is the fitted concentration of half-maximal effect). The method, boiled down: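 GR-bla HeLa cells carrying a GRE-driven beta-lactamase reporter received compound after 4 h plating, then dexamethasone (5 nM final). After 18 h at 37C, the FRET substrate was loaded for 2 h at room temperature and fluorescence read.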

Sequence of Glucocorticoid receptor (Homo sapiens) (P04150 whole entry, looked up): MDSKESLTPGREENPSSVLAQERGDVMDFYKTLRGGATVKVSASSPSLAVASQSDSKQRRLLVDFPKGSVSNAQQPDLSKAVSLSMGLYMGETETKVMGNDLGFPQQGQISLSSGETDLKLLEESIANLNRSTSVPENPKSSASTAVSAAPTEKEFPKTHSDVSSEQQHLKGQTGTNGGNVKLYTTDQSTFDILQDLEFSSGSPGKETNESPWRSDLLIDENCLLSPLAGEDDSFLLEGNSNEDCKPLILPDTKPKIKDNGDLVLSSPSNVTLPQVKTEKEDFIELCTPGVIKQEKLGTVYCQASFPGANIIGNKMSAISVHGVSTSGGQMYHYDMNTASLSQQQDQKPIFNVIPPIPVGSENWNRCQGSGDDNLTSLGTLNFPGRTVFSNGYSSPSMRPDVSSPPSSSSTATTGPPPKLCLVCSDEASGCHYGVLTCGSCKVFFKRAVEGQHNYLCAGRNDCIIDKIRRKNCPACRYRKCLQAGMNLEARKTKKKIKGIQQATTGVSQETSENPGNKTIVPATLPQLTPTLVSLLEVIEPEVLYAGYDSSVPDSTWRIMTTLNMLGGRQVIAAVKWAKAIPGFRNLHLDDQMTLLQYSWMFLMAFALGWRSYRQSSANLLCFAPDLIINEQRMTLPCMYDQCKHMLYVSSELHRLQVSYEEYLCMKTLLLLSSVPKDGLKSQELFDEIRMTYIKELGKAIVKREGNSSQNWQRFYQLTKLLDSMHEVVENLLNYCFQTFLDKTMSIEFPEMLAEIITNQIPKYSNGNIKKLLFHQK

Regarding `O=C(CCl)c1ccccc1`, the compound was called inactive in [1], in assay [2], in [3], in assay [4], in assay [5] and in assay [6]. Further, the outcome in assay [7] and in assay [8] was inactive. Further, the Potency result in [9] is “inactive”. In addition, in assay [10], the Potency result was “inactive and 54.9 µM (active)”.
For the compound `COP(=S)(OC)Oc1ccc([N+](=O)[O-])cc1`, the result in assay [1], in [2], in assay [3], in assay [4], in assay [5] and in assay [6] was inactive. The result in assay [7] and in assay [8] was inactive.
On to `CC(C)N(C(=O)SCC(Cl)=C(Cl)Cl)C(C)C`, for which the compound was called inactive in assay [1], in assay [2], in assay [3], in [4], in [5] and in assay [6]. The outcome in [7] and in [8] was inactive. Further, the Potency result in assay [9] and in assay [10] was “inactive” throughout.
With `Nc1cccnc1`, the outcome in assay [1], in assay [2], in assay [3], in assay [4], in [5] and in assay [6] was inactive. For the same compound, the compound was called inactive in assay [7] and in assay [8].
`O=P(O)(O)CCCl`: the call in assay [1], in assay [2], in assay [3], in assay [4], in assay [5] and in assay [6] was inactive. The call in assay [7] and in assay [8] was inactive.
Turning to `CN(C)C(=O)Nc1ccc(Cl)cc1`, the compound was called inactive in assay [1], in [2], in assay [3], in assay [4], in assay [5] and in assay [6]. Also, the compound was classed as inactive in [7] and in assay [8]. The Potency result in assay [9] and in assay [10] was “inactive” each time.
On to `COc1ccc(C(CN(C)C)C2(O)CCCCC2)cc1` (stereo unspecified), for which the compound was called inactive in [1], in assay [2], in assay [3], in assay [4], in assay [5] and in [6]. Moreover, the compound was classed as inactive in [7] and in assay [8].
Regarding `NNC(=S)NN`, the outcome in [1], in assay [2], in assay [3], in assay [4], in assay [5] and in [6] was inactive. For the same compound, the compound was classed as inactive in [7] and in [8].
`S=C1NCCN1`: the outcome in assay [1], in assay [2], in assay [3], in [4], in assay [5] and in assay [6] was inactive. The compound was classed as inactive in [7] and in assay [8].
For `Nc1ccc(Cl)cc1N`, the compound was classed as inactive in assay [1], in assay [2], in assay [3], in [4], in [5] and in assay [6]. Moreover, the outcome in [7] and in assay [8] was inactive. Besides, the Potency entry in assay [9] and in assay [10] was “inactive” in each case.
As to `CCCCCCCCOC(=O)c1ccccc1C(=O)OCCCCCCCC`, the outcome in assay [1], in assay [2], in [3], in assay [4], in [5] and in [6] was inactive. Moreover, the result in assay [7] and in assay [8] was inactive.
For `O=C1C=CC(=O)C=C1`, the result in assay [1], in assay [2], in assay [3], in [4], in [5] and in [6] was inactive. Besides, the result in assay [7] and in assay [8] was inactive.
For the compound `Nc1ccc(Cl)c(Cl)c1`, the result in assay [1], in [2], in assay [3], in assay [4], in assay [5] and in assay [6] was inactive. Also, the outcome in assay [7] and in assay [8] was inactive.
With `CC1(C)C(C=C(Cl)Cl)C1C(=O)OC(C#N)c1cccc(Oc2ccccc2)c1` (stereo unspecified), the result in assay [1], in assay [2], in assay [3], in assay [4], in assay [5] and in [6] was inactive. For the same compound, the result in assay [7] and in [8] was inactive. The Potency entry in [9] was “inactive”.
As to `ClC1C(Cl)C(Cl)C(Cl)C(Cl)C1Cl` (stereo unspecified), the compound was classed as inactive in assay [1], in [2], in [3], in assay [4], in assay [5] and in assay [6]. For the same compound, the result in assay [7] and in [8] was inactive.
Consider `O=[N+]([O-])c1ccc(O)c([N+](=O)[O-])c1`, for which the compound was classed as inactive in [1], in [2], in assay [3], in assay [4], in [5] and in assay [6]. Besides, the compound was called inactive in [7] and in assay [8].
`Cc1cc(C)cc(C)c1`: the compound was called inactive in assay [1], in [2], in assay [3], in assay [4], in assay [5] and in assay [6]. Also, the result in [7] and in assay [8] was inactive.
As to `Nc1ccc(-c2ccccc2)cc1`, the compound was called inactive in assay [1], in [2], in assay [3], in assay [4], in assay [5] and in assay [6]. Further, the result in [7] and in assay [8] was inactive.
`CCN(CC)C(=O)SCc1ccc(Cl)cc1`: the outcome in [1], in [2], in [3], in assay [4], in assay [5] and in [6] was inactive. For the same compound, the outcome in assay [7] and in assay [8] was inactive. For the same compound, the Potency result in [9] and in [10] was “inactive” in each case.
For `CC(C)Oc1cc(-n2nc(C(C)(C)C)oc2=O)c(Cl)cc1Cl`, the call in assay [1], in assay [2], in assay [3], in assay [4], in assay [5] and in [6] was inactive. Further, the compound was classed as inactive in [7] and in assay [8]. Further, the Potency entry in assay [9] is “inactive”.
Consider `C[C@]12CCC(=O)C[C@@H]1CC[C@@H]1[C@@H]2CC[C@]2(C)[C@@H](O)CC[C@@H]12`, for which the outcome in assay [1], in assay [2], in [3], in [4], in assay [5] and in [6] was inactive. The outcome in assay [7] and in [8] was inactive.
Regarding `CC(C)c1ccc(CO)cc1`, the call in assay [1], in [2], in assay [3], in assay [4], in assay [5] and in [6] was inactive. For the same compound, the compound was classed as inactive in assay [7] and in [8].
In the case of `CCC(CC)Nc1c([N+](=O)[O-])cc(C)c(C)c1[N+](=O)[O-]`, the compound was classed as inactive in assay [1], in assay [2], in assay [3], in [4], in [5] and in [6]. The call in assay [7] and in assay [8] was inactive. Besides, the Potency result in assay [9] and in [10] was “inactive” in each case.
Consider `O=C(O)C(F)(F)C(F)(F)C(F)(F)C(F)(F)C(F)(F)C(F)(F)C(F)(F)F`, for which the outcome in assay [1], in [2], in assay [3], in assay [4], in [5] and in assay [6] was inactive. Besides, the call in assay [7] and in [8] was inactive.
Turning to `Oc1c(Cl)c(Cl)c(Cl)c(Cl)c1Cl`, the compound was classed as inactive in [1], in assay [2], in assay [3], in assay [4], in assay [5] and in [6]. The compound was classed as inactive in assay [7] and in assay [8]. For the same compound, the Potency result in assay [9] was “inactive”.
For the compound `N#Cc1cc(Br)c(O)c(Br)c1`, the outcome in assay [1], in [2], in assay [3], in assay [4], in [5] and in assay [6] was inactive. In addition, the compound was classed as inactive in assay [7] and in assay [8]. Moreover, the Potency result in [9] was “inactive”.
As to `CCc1cccc(CC)c1N(COC)C(=O)CCl`, the call in [1], in [2], in assay [3], in assay [4], in assay [5] and in [6] was inactive. Further, the outcome in assay [7] and in assay [8] was inactive. Further, the Potency entry in assay [9] was “inactive”.
As for `O=[N+]([O-])c1cccc2ccccc12`, the result in assay [1], in assay [2], in assay [3], in [4], in assay [5] and in assay [6] was inactive. Besides, the call in [7] and in assay [8] was inactive.
